Experimental findings from PubChem BioAssay AID1626 (SRMLSC, 2009) are described below.

Hit rate of the full screen: of about 220,000 compounds, about 2,000 (0.91%) were called active. Roughly 2% stayed inconclusive and do not appear here. No stated cut-off is given here; in the data, inconclusive means inhibition above about 80% without an active follow-up result; inactive means below that; test concentration not stated here. These entries were drawn from the full list. Potency and affinity values are given separately.

The assay in a line: M. tuberculosis H37Rv growth inhibitors, H37Rv strain (AID 1626).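 Further: bacteria incubated seven days before Alamar blue readout; 0% = bacteria only wells and 100% = bacteria with antibiotic wells.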 The conditions noted are these: active compounds read high, concentration not given here.
For orientation: inhibition means the relative decrease from the control value, in per cent. With `Cc1ccc2nc(N3CCN(c4cccc(C)c4C)CC3)c3nnnn3c2c1`, the inhibition is -7.81% (inactive).

Take `Cc1ccc(-c2nc3ccccc3n3nnnc23)cc1`: the inhibition was 4.17% (inactive).

For `CC(C)CNC(=O)CN1C(=O)NC(Cc2c[nH]c3ccccc23)C1=O` (stereo not given), the inhibition was -13.9% (inactive). Turning to `O=C(NCC1CCN(S(=O)(=O)c2ccccc2)CC1)Nc1ccccc1`, the inhibition is 10.3% (inactive). The result for `O=C(N/N=C/c1cccc(O)c1)c1ccccc1O` reads -7.64% (inactive); that for `Cc1ccc(Cn2ccc(=O)c(Cc3c(Cl)cccc3Cl)c2C)cc1`, 0.62% (inactive); that for `Cc1ccc(Cn2ccc(=O)c(OCc3ccccc3)c2C)cc1`, 1.78% (inactive). The same measure for `CC(C)=Nc1ccccc1C1COC(=O)C1=N` (stereo not given): -1% (inactive).

For `COc1ccccc1NC(=O)O/N=C(\N)c1ccccc1`, the inhibition is 11.1% (inactive). The result for `Cc1nc(CC(=O)c2ccc(O)c(C)c2O)cs1` reads 7.54% (inactive).

Take `O=C(CSc1ccc2ccccc2n1)N1CCC(c2noc3ccc(F)cc23)CC1`: the inhibition was -2.15% (inactive). The result for `Cc1nnc(SCC(=O)N2CCC(c3noc4ccc(F)cc34)CC2)s1` reads -0.75% (inactive); that for `COC(=O)C[C@H]1c2cc(C(F)(F)F)ccc2S(=O)(=O)N1C1CCCC1`, -3.21% (inactive); that for `O=C(Cc1ccc(Br)cc1)Nc1ccc(Cl)cc1`, -2.03% (inactive). The result for `COc1ccc(C2C(C(=O)O)c3ccccc3C(=O)N2Cc2ccco2)cc1` (stereo not given) reads -9.26% (inactive); that for `COC(=O)c1ccc(NC(=O)NS(=O)(=O)c2ccc(C)cc2)cc1`, 55.9% (inactive); that for `COC(=O)c1ccc(NC(=O)CCOc2ccccc2)cc1`, 23.7% (inactive).

On to `CCOC(=O)c1ccc(NC(=O)Nc2ccc(S(N)(=O)=O)cc2)cc1`, for which the inhibition is -7.07% (inactive). Consider `CCOC(=O)Nc1ccc(Oc2ccccc2)cc1`, for which the inhibition was 8.39% (inactive). The result for `CCOC(=O)Nc1cccc(Nc2ccccc2)c1` reads 3.05% (inactive); that for `CC(=O)Nc1ccc(NC(=O)Oc2ccccc2)cc1`, -9.97% (inactive).

For the compound `CC(=O)c1ccc(NC(=O)Oc2ccccc2)cc1`, the inhibition is -7.64% (inactive).

As for `O=C(CCOc1ccccc1)Nc1ccccc1`, the inhibition is 7.71% (inactive).

Consider `CC(C)c1ccccc1NC(=O)COc1ccc2c(=O)c(Oc3ccc4ccccc4c3)coc2c1`, for which the inhibition is 5.82% (inactive).

On to `COC(=O)c1cc(NS(=O)(=O)c2cccc(Cl)c2)ccc1N1CCOCC1`, for which the inhibition is 3.2% (inactive). The result for `O=C(CN(CC1CCCO1)C(=O)CCC(=O)Nc1nccs1)NCc1ccccc1` (stereo not given) reads -3.47% (inactive). The result for `COc1ccccc1N(C)S(=O)(=O)c1ccc(C(=O)OCC(=O)N2CCCCCC2)cc1` reads 9.09% (inactive); that for `CC1=NN(C(C#N)c2cccc([N+](=O)[O-])c2)C(C)(C)C1` (stereo not given), -1.89% (inactive); that for `Cc1ccc(OCCC(=O)Nc2ccc(F)c(F)c2)cc1`, -1.46% (inactive). The same measure for `Cc1ccc(OCCCC(=O)Nc2ccc(Br)cc2)cc1`: -4.3% (inactive). For `CC(=O)Nc1ccc(NC(=O)CCSCCc2ccccn2)cc1`, the inhibition was -0.22% (inactive). The same measure for `CCOC(=O)c1ccc(NC(=O)CN(C)S(=O)(=O)c2ccc(OC)cc2)cc1`: -10.7% (inactive); for `Cc1ccc(NC(=O)CCSCCc2ccccn2)cc1`: 71.6% (inactive); for `COc1ccc(NC(=O)CCOc2ccccc2)cc1`: 70.1% (inactive). As to `O=C(CN1CC(=O)Nc2ccccc21)Nc1ccc(F)c(F)c1`, the inhibition was 0.62% (inactive).

Consider `COc1ccc(CCNC(=O)CSc2cccc3cccnc23)cc1OC`, for which the inhibition was 3.55% (inactive). The result for `CCC(C)NC(=O)c1ccccc1SC` (stereo not given) reads 9.14% (inactive). With `CCN(Cc1cc(=O)[nH]c2ccccc12)C(=O)c1ccc(C)cc1`, the inhibition is -2.96% (inactive).

On to `COc1ccc(C(=O)NC(=S)Nc2ccc(CN3CCCCC3)cc2)cc1Cl`, for which the inhibition is 7.56% (inactive). In the case of `CCOC(=O)c1c(C)oc2ccc(OS(C)(=O)=O)cc12`, the inhibition was 0.04% (inactive). The result for `Cc1oc2ccc(OS(C)(=O)=O)cc2c1C(=O)OC(C)C` reads -0.97% (inactive). The same measure for `COC(=O)c1c(C)oc2ccc(OC(=O)N3CCOCC3)cc12`: -6.17% (inactive). Regarding `CCOC(=O)c1c(C)oc2ccc(OCC(N)=O)cc12`, the inhibition was 8.61% (inactive). The same measure for `COC(=O)c1c(C)oc2ccc(NS(=O)(=O)c3cccs3)cc12`: 2.07% (inactive); for `Cc1oc2ccc(OC(=O)N(C)C)cc2c1C(=O)OC(C)C`: -7.47% (inactive). The result for `COC(=O)c1ccc(CSc2nc3c(cnn3-c3ccc(C)cc3)c(=O)[nH]2)o1` reads -0.23% (inactive).

As for `CC1(C)C(=O)Nc2ccccc2N1C(=O)COc1ncnc2ccccc12`, the inhibition is 4.16% (inactive). As to `O=C(C[n+]1ccc(/C=N/O)cc1)NCc1ccccc1`, the inhibition is -12.5% (inactive).

As to `COc1cc(CCNc2ccc3nnc(-c4ccccc4)n3n2)cc(OC)c1OC`, the inhibition was 10.3% (inactive). The same measure for `O/N=C1\CCCCc2ccccc21`: -4.26% (inactive); for `CC12CCC(C(=O)N3CCN(C(c4ccccc4)c4ccccc4)CC3)(OC1=O)C2(C)C` (stereo not given): 1.93% (inactive); for `CC(Nc1nc(-c2ccc(F)cc2)cs1)c1nc2cc(Cl)c(N3CCCCC3)cc2n1CCCO` (stereo not given): 78% (inactive). The same measure for `CC(Nc1nc(-c2ccc(F)cc2)cs1)c1nc2cc(Cl)c(N3CCCCC3)cc2n1CCOCCO` (stereo not given): 19.6% (inactive); for `COc1ccc(-c2csc(NC(C)c3nc4cc(Cl)c(Cl)cc4n3CCCO)n2)cc1` (stereo not given): 5.27% (inactive); for `CC(Nc1nc(-c2ccc(Cl)cc2)cs1)c1nc2cc(Cl)c(N3CCCCC3)cc2n1CCOCCO` (stereo not given): 44.5% (inactive). The result for `Cc1ccc(NC(=O)c2cc(NC(=O)C3CC=CCC3C(=O)O)ccc2N2CCOCC2)cc1Cl` (stereo not given) reads -6.7% (inactive); that for `Cn1c(NC(=O)c2cccc(Cn3cc(Cl)cn3)c2)nc2ccccc21`, 84.7% (inactive).

As for `CN(C)CCn1c(NC(=O)c2ccc(Cl)cc2)nc2ccccc21`, the inhibition is 65.2% (inactive).

`CCn1c(CNC(=O)c2ccccc2)nc2ccccc21`: the inhibition is -6.06% (inactive). The same measure for `CCN(CC)CCn1c(NC(=O)c2ccc(Cl)cc2)nc2ccccc21`: 57.6% (inactive).

`CC(C)NC(=O)c1cccc(Cn2cc(Cl)cn2)c1`: the inhibition is -2.76% (inactive). The same measure for `CC(=O)Nc1nc2ccccc2n1CCN1CCOCC1`: -6.15% (inactive); for `O=C(Nc1nc2ccccc2n1CCN1CCCC1)c1ccc(Cl)cc1`: 58.7% (inactive); for `CCn1c(NC(C)=O)nc2ccccc21`: 2.94% (inactive). The same measure for `Cc1c(C(=O)N/N=C/c2ccc(N3CCOCC3)cc2)nc2ccccn12`: 3.49% (inactive).

For `CC(c1ccccc1)c1nnc(NC(=O)c2ccc3c(c2)OCO3)s1` (stereo not given), the inhibition was 6.54% (inactive).

As for `O=C(OCCN1C(=O)c2ccccc2C1=O)C1CCN(S(=O)(=O)c2cccs2)CC1`, the inhibition is -5.04% (inactive). The result for `CCCCNC(=O)N1CCN(C/C=C/c2ccccc2)CC1` reads 5.68% (inactive); that for `O=C(c1ccc(C(F)(F)F)cc1)N1CCCCC1`, -0.08% (inactive); that for `Fc1cccc(NC(=S)NCc2cccnc2)c1`, 21.1% (inactive). The result for `O=c1c2cc(-c3ccccc3)sc2nc2n1N=C(c1ccccc1)CS2` reads 10.6% (inactive); that for `CCCCN(CCCC)Cc1cc2ccccc2c2c1COC2`, 4.07% (inactive); that for `CCCn1c(NC(=S)Nc2ccccc2)nc2ccccc21`, 7.73% (inactive). The same measure for `CCCn1c(Nc2nc3ccccc3n2C)nc2ccccc21`: 2.56% (inactive); for `CCCn1c(Nc2ccccc2C)nc2ccccc21`: -8.39% (inactive); for `CCCn1c(CNC(=O)c2ccccc2)nc2ccccc21`: -0.92% (inactive). On to `CCCn1c(C(C)NC(=O)c2ccccc2)nc2ccccc21` (stereo not given), for which the inhibition was 0.32% (inactive). For `CCCn1c(NCCO)nc2ccccc21`, the inhibition is -2.95% (inactive). With `CCn1c(C(C)NC(=O)c2cccs2)nc2ccccc21` (stereo not given), the inhibition is 2.83% (inactive). Take `CCn1c(CCCNC(=O)c2cccs2)nc2ccccc21`: the inhibition was -2.25% (inactive). The same measure for `Cc1onc(-c2ccccc2Cl)c1C(=O)N1C=CC(C(F)(F)Cl)=NCC1`: 1.09% (inactive); for `O=C(NCc1ccc(Cl)cc1)c1cc(-c2cccs2)on1`: -1.76% (inactive); for `Cc1cccc(SCC(=O)Nc2ccccc2[N+](=O)[O-])c1`: 7.5% (inactive). As to `COc1ccc(N=C2S/C(=C\c3ccc(OCC(=O)O)cc3)C(=O)N2CCc2c[nH]c3ccccc23)cc1`, the inhibition was -4.37% (inactive). The result for `Cc1ccc(C)c(CN2C(=O)COc3ccc(C(=O)c4ccccc4C(=O)O)cc32)c1` reads 15.8% (inactive); that for `CCN(CC)S(=O)(=O)c1cccc(NC(=O)COC(=O)CNC(=O)c2cccc(F)c2)c1`, -4.29% (inactive); that for `Cc1ccccc1NS(=O)(=O)c1cc(C(=O)NCc2ccco2)ccc1C`, -1.94% (inactive). Consider `COc1cc(NC(=O)CSc2nnc(C)s2)cc(OC)c1OC`, for which the inhibition was 0.33% (inactive). Regarding `CCn1c(NC(=O)Nc2ccccc2OC)nc2ccccc21`, the inhibition is 81.5% (inactive). The same measure for `CCn1cc(Cl)c(C(=O)Nc2nc3ccccc3n2CCN2CCCCC2)n1`: 3.91% (inactive). For the compound `Cc1ccc(-c2nc(C(F)(F)F)cc(=O)[nH]2)cc1`, the inhibition was -0.92% (inactive).

Take `CCOC(=O)c1c(NC(=O)c2nn(CC)cc2Br)c(C#N)cn1-c1ccccc1`: the inhibition was -6% (inactive). For `CCn1ccnc1CN1CCCC(C(=O)c2ccc(OC)cc2OC)C1` (stereo not given), the inhibition was -1.43% (inactive).

`Cc1ncc(CN2CCCC(C(=O)c3cccc(OC(C)C)c3)C2)s1` (stereo not given): the inhibition is -0.24% (inactive). The result for `COc1ccc(O)c(CN2CCCC(C(=O)c3ccccc3SC)C2)c1` (stereo not given) reads -3.14% (inactive); that for `COc1ccc(OC)c(CN2CCCC(C(=O)c3ccccc3SC)C2)c1` (stereo not given), 5% (inactive); that for `CCn1ccnc1CN1CCCC(C(=O)c2cc(C)c(OC)c(C)c2)C1` (stereo not given), 9.37% (inactive). The result for `CCOC(=O)N1CCC(N2CCCC(C(=O)c3cccc(OC)c3)C2)CC1` (stereo not given) reads 0.16% (inactive); that for `CC(C)Oc1cccc(C(=O)C2CCCN(Cc3ccon3)C2)c1` (stereo not given), 5.09% (inactive); that for `CCOC(=O)N1CCC(N2CCCC(C(=O)c3cc(C)c(OC)c(C)c3)C2)CC1` (stereo not given), -0.88% (inactive).
